Inhibition data for 53 compounds are collected here from ChEMBL document CHEMBL4808148, “HDAC6 screening dataset using tau-based substrate in an enzymatic assay yields selective inhibitors and activators” (2021).

A word on the inhibition: it is the drop in the measured response relative to a control, in per cent.

Molecules are shown by their SMILES. The campaign covered roughly 5,600 compounds. About 390 (7%) showed an effect of 50% or more. Only a selection was taken, and strong results are over-represented in it overall.

In the assay the target is T1, Protein deacetylase HDAC6 (Homo sapiens) (UniProt Q9UBN7).
T1 sequence (whole entry): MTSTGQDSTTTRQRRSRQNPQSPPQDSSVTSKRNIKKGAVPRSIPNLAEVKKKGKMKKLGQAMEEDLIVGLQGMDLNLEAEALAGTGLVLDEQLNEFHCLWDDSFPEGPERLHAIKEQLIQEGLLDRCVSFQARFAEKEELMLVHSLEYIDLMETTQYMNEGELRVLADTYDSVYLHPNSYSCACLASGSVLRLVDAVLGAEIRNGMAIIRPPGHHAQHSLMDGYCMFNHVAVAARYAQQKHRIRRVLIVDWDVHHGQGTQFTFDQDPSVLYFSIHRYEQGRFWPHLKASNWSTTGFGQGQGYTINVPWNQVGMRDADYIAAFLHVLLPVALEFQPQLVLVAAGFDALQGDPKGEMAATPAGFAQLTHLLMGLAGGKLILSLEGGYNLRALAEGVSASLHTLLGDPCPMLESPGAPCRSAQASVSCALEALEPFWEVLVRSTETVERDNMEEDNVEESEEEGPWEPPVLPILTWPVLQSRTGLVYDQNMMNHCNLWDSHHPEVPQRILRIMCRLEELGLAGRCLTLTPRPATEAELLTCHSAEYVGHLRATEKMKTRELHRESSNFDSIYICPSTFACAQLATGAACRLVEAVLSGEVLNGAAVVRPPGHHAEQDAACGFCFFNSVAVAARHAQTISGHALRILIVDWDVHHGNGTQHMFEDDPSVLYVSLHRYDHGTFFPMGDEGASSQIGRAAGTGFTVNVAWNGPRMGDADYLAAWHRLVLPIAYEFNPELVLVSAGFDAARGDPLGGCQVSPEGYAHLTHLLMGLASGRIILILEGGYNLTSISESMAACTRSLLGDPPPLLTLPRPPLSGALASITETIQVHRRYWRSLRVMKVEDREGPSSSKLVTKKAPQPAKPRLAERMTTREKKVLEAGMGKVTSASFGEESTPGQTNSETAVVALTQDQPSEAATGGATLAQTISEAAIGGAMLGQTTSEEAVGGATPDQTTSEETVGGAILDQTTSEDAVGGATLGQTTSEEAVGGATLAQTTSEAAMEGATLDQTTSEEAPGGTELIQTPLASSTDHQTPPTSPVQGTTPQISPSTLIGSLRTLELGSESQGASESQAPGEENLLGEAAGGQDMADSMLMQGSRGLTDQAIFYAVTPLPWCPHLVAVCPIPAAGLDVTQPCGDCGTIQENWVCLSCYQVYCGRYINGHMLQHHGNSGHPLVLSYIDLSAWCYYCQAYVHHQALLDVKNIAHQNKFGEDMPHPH
The conditions noted are these: at 10 µM.
With `C[C@H](CCC(=O)O)[C@H]1CC[C@H]2[C@@H]3CC[C@@H]4C[C@H](O)CC[C@]4(C)[C@H]3CC[C@]12C`, the inhibition was -5.26%.

`CC1(C)CCC(C)(C)c2cc(Cn3cccn3)c(/C=C/c3ccc(C(=O)O)cc3)cc21`: the inhibition was determined as -7.51%.

For `N=C(Nc1ccccc1)Nc1ccccc1`, the inhibition came to 15.5%.

Take `COc1cc(OC)c(/C=C2/C(=O)Nc3ccccc32)c(OC)c1`: the inhibition was -6%.

Regarding `C[C@@H](N[C@H]1CCCC[C@@H]1NC(=O)c1ccc(Cl)cc1)c1cccc2ccccc12`, the inhibition worked out at 18.9%.

As to `N[C@@H](CSCCCO)C(=O)O`, the inhibition was determined as 24.6%.

With `C/C(=C(/CCOC(=O)C(C)C)SS/C(CCOC(=O)C(C)C)=C(\C)N(C=O)Cc1cnc(C)nc1N)N(C=O)Cc1cnc(C)nc1N`, the inhibition worked out at 9.58%.

Take `NC(=O)CN1C=CCC(C(N)=O)=C1`: the inhibition turned out to be -1.44%.

For `O=c1[nH]c(CCl)nc2sc3c(c12)CCCC3`, the inhibition was found to be 83.4%.

On to `CCCCC(F)(F)[C@@]1(O)CC[C@H]2[C@@H](CC(=O)[C@@H]2CCCCCCC(=O)O)O1`, for which the inhibition is 26.8%.

For `COC(=O)C[C@@](O)(CCC(C)(C)O)C(=O)O[C@@H]1C(OC)=C[C@]23CCCN2CCc2cc4c(cc2[C@@H]13)OCO4`, the inhibition was -1.89%.

Regarding `CCN(CC)C(=O)C1(c2ccccc2)CC1CN` (stereo not drawn), the inhibition is -2.35%.

For `COc1cccc2c1C(=O)c1c(O)c3c(c(O)c1C2=O)C[C@@](O)(C(=O)CO)C[C@@H]3O[C@H]1C[C@H](N2CCO[C@H](OC)C2)[C@H](O)[C@H](C)O1`, the inhibition turned out to be 43.2%.

In the case of `C[N+](C)(CF)CCO`, the inhibition came to 0.62%.

For `COc1cc(OC)nc(O[C@H](C(=O)O)C(OC)(c2ccccc2)c2ccccc2)n1`, the inhibition was found to be -2.76%.

With `Cc1ccc(-c2csc(NC(=O)c3ccccc3)n2)c(C)c1`, the inhibition was 61.3%.

For the compound `CO[C@@H](C(=O)N1Cc2[nH]nc(NC(=O)c3ccc(N4CCN(C)CC4)cc3)c2C1)c1ccccc1`, the inhibition was 21.1%.

With `CC(C)(C)C(=O)OCC(=O)[C@H]1CC[C@H]2[C@@H]3CCC4=CC(=O)CC[C@]4(C)[C@H]3CC[C@]12C`, the inhibition was 23.8%.

Regarding `CCN(CC)CCNC(=O)c1ccccc1I`, the inhibition was 13.2%.

On to `CCOC(=O)Nc1ccc2c(c1)N(C(=O)CCN(CC)CC)c1ccccc1S2`, for which the inhibition amounted to 14.5%.

Turning to `Cc1ccc(NCCCc2ccccc2)c(N)c1`, the inhibition is 78.2%.

As to `Cc1ccc2c(c1)Cc1c(C(=O)NN3CCCCC3)nn(-c3ccc(Cl)cc3Cl)c1-2`, the inhibition turned out to be 1.48%.

Consider `CC(C1=C(CCN(C)C)Cc2ccccc21)c1ccccn1` (stereo not drawn), for which the inhibition came out at -6.73%.

For the compound `CC(=O)O[C@H]1C[C@@H]2CC[C@@H]3[C@H](CC[C@@]4(C)[C@H]3C[C@H](N3CC[N+](C)(C)CC3)[C@@H]4OC(C)=O)[C@@]2(C)C[C@@H]1N1CC[N+](C)(C)CC1`, the inhibition came to -3.02%.

For the compound `CN/C(=N\S(=O)(=O)c1ccc(Cl)cc1)N1CC(c2ccccc2)C(c2ccc(Cl)cc2)=N1` (racemic), the inhibition stood at 9.02%.

With `N=C(Nc1ccccc1)c1cccs1`, the inhibition was determined as 37.1%.

For `C[C@@H](C1=C(CCN(C)C)Cc2ccccc21)c1ccccn1`, the inhibition was -1.4%.

In the case of `Cc1cc(O)c2c(c1)C(=O)c1cc(O)cc(O)c1C2=O`, the inhibition was determined as 99.6%.

As to `Cc1cc(C)nc(NS(=O)(=O)c2ccc(NC(=S)NC(=O)COc3ccc(Br)cc3Cl)cc2)n1`, the inhibition is 19.5%.

Regarding `CC(C)Cc1ccc(C(C)C(=O)NCCO)cc1` (stereo not drawn), the inhibition is 5.6%.

For the compound `CCOC(=O)C1=C(N)Oc2ccc(Br)cc2[C@H]1[C@H](C#N)C(=O)OCC`, the inhibition is 52.9%.

Turning to `C#CC[C@H](c1nc2cc(Cl)ccc2c(=O)n1Nc1ccccc1)N(CCCN)C(=O)c1cccc(Cl)c1F`, the inhibition came to 11.7%.

For `Cc1cccc(C)c1NC(=O)CN1CCCCCC1`, the inhibition was 16.5%.

In the case of `O=C(COc1cccc2c(=O)[nH]ccc12)c1ccccc1`, the inhibition was 65.9%.

For `CCC(CC)C(c1ccc(Nc2nc3ccccc3s2)cc1)n1cncn1` (stereo not drawn), the inhibition was 11.9%.

As to `C=CCN1CC[C@]23c4c5ccc(O)c4O[C@H]2[C@@H](OCCOCCOCCOCCOCCOCCOCCOC)CC[C@@]3(O)[C@H]1C5`, the inhibition was 3.73%.

Take `CCCCc1ccc(C(N)=O)nc1`: the inhibition came to 32.3%.

With `C[C@]12CCC(=O)C=C1CC[C@@H]1[C@@H]2[C@@H](O)C[C@]2(C)C(=O)CC[C@@H]12`, the inhibition is -0.5%.

Turning to `CCCCCCCCCCCCC/C=C/[C@@H](O)[C@@H](N)COP(=O)([O-])OCC[N+](C)(C)C`, the inhibition is 23.4%.

`COc1ccc(C2CNC(=O)NC2)cc1O[C@H]1C[C@@H]2CC[C@H]1C2`: the inhibition was found to be 6.99%.

`O=c1c2c[nH]c3ccccc3c-2nn1-c1ccc(Cl)cc1`: the inhibition was determined as 97.1%.

Take `CC(=O)Oc1ccccc1C(=O)Nc1ncc([N+](=O)[O-])s1`: the inhibition was 103%.

With `C=C1C(=O)O[C@@H]2[C@H]3C(C)=CC[C@@]34O[C@@]4(C)CC[C@@H]12`, the inhibition is 51%.

As to `CC12CCC(=O)C=C1CCC1C2[C@@H](O)CC2(C)C1CC[C@]2(O)C(=O)COP(=O)(O)O` (stereo partly drawn), the inhibition was determined as 2.87%.

As for `C[C@@H](O[C@H]1OCCN(Cc2nn[nH]c2CN(C)C)[C@H]1c1ccc(F)cc1)c1cc(C(F)(F)F)cc(C(F)(F)F)c1`, the inhibition was 12.9%.

For the compound `O=c1cc(-c2ccc(O)c(O)c2)oc2cc(O)cc(O)c12`, the inhibition was found to be 100%.

As to `NC(=O)c1cccc(-c2cccc(OC(=O)NC3CCCCC3)c2)c1`, the inhibition stood at 95.1%.

As for `c1cc(Nc2cc(C3CC3)n[nH]2)nc(Nc2ccc3[nH]cnc3c2)n1`, the inhibition turned out to be 77.3%.

Take `C/C1=C/C[C@@H](/C(C)=C/c2csc(C)n2)OC(=O)C[C@H](O)C(C)(C)C(=O)[C@H](C)[C@@H](O)[C@@H](C)CCC1`: the inhibition is -9.51%.

Take `NCCCC[C@H](N)C(=O)O`: the inhibition came out at -8.14%.

`O=C(O)CCCCCCNC1c2ccccc2CCc2ccccc21`: the inhibition turned out to be 0.36%.

Regarding `Brc1ccc(NC2C3CC4CC(C3)CC2C4)cc1` (stereo not drawn), the inhibition stood at 5.83%.

In the case of `CN[C@@H]1[C@H](O[C@H]2[C@H](O[C@H]3[C@H](O)[C@@H](O)[C@H](NC(=N)N)[C@@H](O)[C@@H]3NC(=N)N)O[C@@H](C)[C@]2(O)CO)O[C@@H](CO)[C@H](O)[C@H]1O`, the inhibition was found to be 8.93%.
